Compounds without any hit were thinned out: in the full panel of roughly 83,000, 20% have a hit.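 Negative percent growth values reflect cell death: -40 means 40% of the cells present at the start died, and -100 means all died.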 Values without a mark were called inactive. Calls of active or inactive are those of the source. How the source made its calls: active means growth percent below 10; inactive means the rest.

In the assay the test system is KM12 colon. Briefly: NCI-60 one-dose screen, 48 h (100 = growth as untreated, 0 = no growth, -100 = all killed). The conditions noted are these: 10 µM unless noted.
Take `C#C[C@]1(O)CC[C@H]2[C@@H]3CC=C4c5sc(-c6cccc(F)c6)nc5CC[C@]4(C)[C@H]3CC[C@@]21C`: the growth was 75.6%.

For the compound `COc1ccc(NS(=O)(=O)c2ccc(-c3cnc(C4CC4)o3)cc2)cc1Cl`, the growth is 22.7%.

Turning to `Cc1cc(=O)n2nc(-c3c[nH]c4ccccc34)sc2n1`, the growth was 101%.

With `CCN1C(=O)N(CC)C2SC(N/N=C/c3ccccc3)=NC21` (centres undefined), the growth is 13.3%.

On to `CC1=C2C(=C[C@@](C)(COS(N)(=O)=O)[C@@H]2O)C(=O)[C@](C)(O)C12CC2`, for which the growth was 99.5%.

Turning to `CCNCc1c(-c2cccc(OC(F)(F)F)c2)[nH]c2ccc(N3CCCC3)cc2c1=O`, the growth is 14.8%.

`CN(C)c1ncc(/C=C2\SC(=S)N(Cc3ccccc3Cl)C2=O)s1`: the growth was 97.5%.

On to `O=C(CN1C(=O)S/C(=C\c2ccccc2)C1=O)Nc1ccc(C(=O)/C=C/c2cc3ccccc3nc2Cl)cc1`, for which the growth was 87.7%.

On to `O=S(=O)(Nc1ccc(C2CC2)cc1)c1ccc(-c2cnc(C3CC3)o2)cc1`, for which the growth is 48.3%.

Consider `Oc1ccc(-c2nnc(SCc3ccc(O)c4ncccc34)o2)cc1`, for which the growth is 9.65% (active).

With `C#C[C@]1(O)CC[C@H]2[C@@H]3CC=C4c5sc(-c6ccc(OC)cc6)nc5CC[C@]4(C)[C@H]3CC[C@@]21C`, the growth was 60%.

For the compound `CCCC(=O)NC(c1cccnc1)c1cc(C(C)=O)c2cccnc2c1O` (centres undefined), the growth was 21.4%.

Take `CC(=O)Nc1ccc(NC(=O)Nc2cccc(-c3nc(-c4ccc(NC(=O)c5cccs5)cc4Cl)no3)c2)cc1C(F)(F)F`: the growth was -50.1% (active).

`O=C(CN1CCN(c2cc(=O)n(-c3ccccc3)c3ccccc23)CC1)Nc1ccc([N+](=O)[O-])cc1`: the growth was 92.9%.

`O=S(=O)(Nc1cc(Cl)cc(Cl)c1)c1ccc(-c2cnc(C3CC3)o2)cc1`: the growth is 24.2%.

With `CCOC(=O)c1c(NCC(=O)Nc2cccc([N+](=O)[O-])c2)sc2c1CCCC2`, the growth is -20.4% (active).

Turning to `COc1ccc(Oc2ccc(C3CC(c4cc(OC)c(OC)c(OC)c4)=NN3C(C)=O)cc2)cc1` (centres undefined), the growth is 27.5%.

Regarding `O=S(=O)(Nc1ccc2c(c1)OC(F)(F)O2)c1ccc(-c2cnc(C3CC3)o2)cc1`, the growth was 30.9%.

As for `COc1ccc(Cn2cc3c(c2-c2ccccc2)CCCc2cnoc2-3)cc1`, the growth was 32%.

In the case of `Cc1nn(-c2ccccc2)cc1/C=N/Nc1nc(Nc2ccccc2)nc(Nc2ccc(S(N)(=O)=O)cc2)n1`, the growth was 9.04% (active).

On to `COc1cc2c3c(n(CCCNC4CCCCC4)c(=O)c2cc1OC)-c1cc2c(cc1C3=O)OCO2`, for which the growth is 57.4%.

In the case of `CC(=O)Nc1ccc(NC(=O)Nc2cccc(-c3nc(-c4ccc(NC(=O)c5cccnc5)cc4Cl)no3)c2)cc1C(F)(F)F`, the growth was -46.2% (active).

On to `O=C(Nc1cccc(-c2nc(-c3ccc(NC(=O)c4cccnc4)cc3Cl)no2)c1)Nc1ccc(NC(=O)C2CC2)c(C(F)(F)F)c1`, for which the growth was -63.9% (active).

As to `O=C(C[n+]1ccnc2ccccc21)c1ccc(O)c(O)c1`, the growth was 82.3%.

For `CCOc1ccc2nc(NC(=O)Nc3ccccc3C)sc2c1`, the growth is 40.7%.

For `O=C(COc1ccc(C2SCC(=O)N2c2ccccc2)cc1)c1ccccc1` (centres undefined), the growth is 99.4%.

On to `Cc1cc(O)c2c(c1)C(=O)C(c1c(C)cc3c(c1O)C(=O)C=CC3=O)=CC2=O`, for which the growth was 109%.

For the compound `O=S(=O)(Nc1cc(Cl)c(F)c(Cl)c1)c1ccc(-c2cnc(C3CC3)o2)cc1`, the growth is 26.1%.

In the case of `CN(C)CCn1c2ccc(N)cc2c2nc3ccccc3nc21`, the growth is 38.5%.

For the compound `Cn1c2ccccc2c2c3c(c4c5ccc(Br)cc5oc4c21)C(=O)N(O)C3=O`, the growth was 92.4%.

As to `COc1ccc(-c2nnc(/N=C3/C(=O)Nc4ccc(Br)cc43)o2)cc1`, the growth was 89.7%.

With `C#C[C@]1(O)CC[C@H]2[C@@H]3CC=C4c5sc(C6CC6)nc5CC[C@]4(C)[C@H]3CC[C@@]21C`, the growth is 57.4%.

Turning to `CCc1ccc(NC(=O)N[C@@H](Cc2cccc(F)c2)C(=O)N[C@@H]2C(=O)N3CCC[C@H]3C(=O)N3CCCC[C@H]3C(=O)N[C@@H](CO)C(=O)N3C[C@H](C)C[C@H]3C(=O)O[C@H]2C)c(F)c1`, the growth was 37.8%.

`CC(C)=CCc1c(O)c(CC=C(C)C)c2c(c1O)C(=O)C1=C[C@@H]3C[C@H]4C(C)(C)O[C@@](C/C=C(\C)C(=O)O)(C3=O)[C@@]14O2`: the growth is -18.4% (active).
